# Test results: PubChem BioAssay AID485270 (The Scripps Research Institute Molecular Screening Center, 2010)
# Hit rate of the full screen: of about 330,000 compounds, about 5,800 (1.8%) were called active. This is one part of a sample in which actives are shown more often than they occur. Values without a mark were called inactive. No stated cut-off is given here; in the data, active means inhibition mostly above about 38% (no sharp cut-off); inactive means mostly below about 40%.
# Biological target: Orexin/Hypocretin receptor type 1 (Homo sapiens) (UniProt O43613)
# Sequence (O43613 whole entry, looked up): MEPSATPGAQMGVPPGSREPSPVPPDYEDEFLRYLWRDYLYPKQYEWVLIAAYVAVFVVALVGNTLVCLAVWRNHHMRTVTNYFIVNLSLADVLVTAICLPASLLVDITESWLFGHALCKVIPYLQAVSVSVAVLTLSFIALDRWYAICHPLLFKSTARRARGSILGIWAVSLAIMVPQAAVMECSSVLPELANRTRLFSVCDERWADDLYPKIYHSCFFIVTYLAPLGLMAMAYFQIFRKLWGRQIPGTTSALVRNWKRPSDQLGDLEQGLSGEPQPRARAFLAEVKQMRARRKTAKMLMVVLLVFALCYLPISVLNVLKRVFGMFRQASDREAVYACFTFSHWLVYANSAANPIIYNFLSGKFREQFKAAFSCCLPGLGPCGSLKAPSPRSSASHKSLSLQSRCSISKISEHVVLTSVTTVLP
# Assay: blocks the human orexin 1 receptor (AID 485270);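 further: 0% = agonist challenge alone and 100% = reference antagonist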
# Conditions: OX1R-expressing cells, FRET antagonist read-out; at 6.6 µM; active compounds read high
row,SMILES,inhibition
1,Cc1cc(N2CCCC2)ccc1NC(=O)COc1ccc(Cl)cc1,8.39%
2,C[C@H](CO)N1C[C@H](C)[C@H](CN(C)CC2CC2)Oc2ccc(NC(=O)CCN3CCOCC3)cc2C1=O,-2.5%
3,COCCCNC(=O)CC1C[C@H](C(=O)N2CCCCC2)[C@@]2(CCc3ccccc3)c3[nH]c4ccccc4c3CCN2C1=O (some centres undefined),2.77%
4,Cc1cc(NC(=O)CSc2nnc(-c3ccco3)n2N)no1,9.57%
5,O=C(CNC(=O)c1n[nH]c2ccccc12)Nc1cc(Cl)ccc1Cl,11.3%
6,O=C(CCNC(=O)c1ccccc1)Nc1nc2ccccc2s1,7.04%
7,CC(=O)N(O)CCCCCNC(=O)CCC(=O)N(O)CCCCCNC(=O)CCC(=O)N(O)CCCCCNC(=O)CCC(=O)O,3.94%
8,CCOC(=O)C(C)Oc1cccc2c(=O)n(CC(=O)N3CCc4ccccc43)ccc12 (centres undefined),12.2%
9,CCCOc1ccc(Cc2c(Cl)nc(SC)nc2NC)cc1,48.2% (active)
10,Cc1ccc(C2(C)NC(=O)N(CC(=O)N3CC(=O)Nc4ccccc43)C2=O)cc1 (centres undefined),2.94%
11,CC(C)(C)OC(=O)C[C@@H]1C/C=C\C[C@@H](CC(=O)N[C@H](CO)Cc2ccccc2)C(=O)NC[C@@H](c2ccccc2)OC1=O,8.95%
12,Cc1ccc(S(=O)(=O)N2CCCCC2)cc1NC(=O)CCNC(=O)c1ccccc1,2.26%
13,CC(C)N(C(=O)[C@H]1C[C@H](CC(=O)NCCC2=CCCCC2)C(=O)N2CCc3c([nH]c4cc(CCC(=O)N(C)C)ccc34)[C@]12C)C(C)C,10.8%
14,COCC(C)n1c(SCc2ccc(C(=O)OC)o2)nc2ccccc2c1=O (centres undefined),29.3%
15,Cc1c(NC(=O)Nc2ccccc2Cl)sc(=S)n1C,12.2%
16,C=CC[C@H](CC(=O)OC(C)(C)C)C(=O)OC[C@H]1CCCN1C(=O)[C@H](CC=C)CC(=O)N(CCO)Cc1ccccc1,2.54%
17,Cc1ccccc1SCC(=O)OCC(=O)N1CC(=O)Nc2ccccc21,0.4%
18,CC[n+]1cc(C)ccc1/C=C/c1ccc(N(C)C)cc1,52.2% (active)
19,COc1ccc2[nH]c(=O)c(CNc3ccc(C)c(C)c3)cc2c1,108% (active)
20,COc1cc(OC)cc(C(=O)N[C@H](C(=O)NNC(=O)c2ccc(Br)cc2)C(C)C)c1,6.01%
21,O=C(C[C@H]1C/C=C\C[C@@H](NC(=O)OCC2c3ccccc3-c3ccccc32)C(=O)O[C@@H](c2ccccc2)CNC1=O)N[C@H](CO)Cc1ccccc1,6.4%
22,COc1cccc2cc(C(N)=O)/c(=N\NC(=O)c3ccccc3)oc12,5.27%
23,CCn1c(SCC(=O)c2ccc(Cl)s2)nnc1-c1cccs1,26.9%
24,CCOc1cccc(/C=C/c2ccc3ccccc3n2)c1OC(C)=O,58.1%
25,Cc1onc(-c2ccccc2Cl)c1C(=O)NCCn1ccc2ccccc21,69.4% (active)
26,CC(C)OCCCNC(=O)c1cc(Sc2ccc(F)cc2)nc2ccccc12,23.4%
27,Cc1cccc(NC(=O)C2CCN(S(=O)(=O)c3cccc4cccnc34)CC2)c1,7.8%

row,SMILES,inhibition
1,CCOc1ccc(N2CC(C(=O)NCCN3C(=O)S/C(=C\c4cccnc4)C3=O)CC2=O)cc1 (centres undefined),55.7% (active)
2,Cc1cccc(OP(=O)(Nc2c(C)n(C)n(-c3ccccc3)c2=O)Oc2cccc(C)c2)c1,61.5% (active)
3,Cc1ccccc1-n1cc(CNC(=O)C2CCC(=O)N(C3CC3)C2)cn1 (centres undefined),15.2%
4,CCOC(=O)C1Sc2[nH]c(=O)sc2C(c2ccc(Cl)cc2)C1C(=O)OCC (centres undefined),49.6% (active)
5,CCCCN(CC)C(=O)C1CCCN(S(=O)(=O)c2cccc3nsnc23)C1 (centres undefined),39.7% (active)
6,CC(NC(=O)c1ccccc1SCC(=O)N1CCCC1)c1ccccc1 (centres undefined),6.4%
7,O=C(NNC(=O)C1CCCC1)c1ccc(F)cc1,7.91%
8,COc1cccc2sc3cc(NCC[C@@H]4CCCN4C)ccc3c(=O)c12,20.1%
9,CN(C)CCNC(=O)/C(=C/c1cccc([N+](=O)[O-])c1)NC(=O)c1ccccc1,12.9%
10,CCc1ccc(C(=O)N2CCN(S(=O)(=O)c3sc(C(=O)O)c(C)c3C(=O)O)CC2)cc1,0.64%
11,COc1cccc(CNS(=O)(=O)c2ccc3c(c2)CC(C)N3C(=O)C2CCC2)c1 (centres undefined),53.7% (active)
12,CCn1nc(C(=O)NNS(=O)(=O)c2cc(/C=C/C(=O)O)cc(OC)c2OC)c2ccccc2c1=O,3.49%
13,S=c1[nH]nc(-c2cc(-c3ccccc3)n[nH]2)n1/N=C/c1c2ccccc2cc2ccccc12,117% (active)
14,COc1ccc(-c2cc3ncccc3cn2)cc1,21.6%
15,COc1ccc(CN(Cc2ccc(OC)cc2)C(=O)c2cccs2)cc1,5.1%
16,CC(Oc1ccc2c(-c3ccccc3)cc(=O)oc2c1)C(=O)NC(Cc1c[nH]c2ccccc12)C(=O)O (centres undefined),12.5%
17,CCn1nnnc1SCC(=O)c1ccc(C)cc1C,12.5%
18,Cc1ccc(S(=O)(=O)N2CCN(C(=O)CN3C(=O)NC(C)(c4ccc(Cl)cc4)C3=O)CC2)c(C)c1 (centres undefined),4.7%
19,CC(=O)OCCC(C)C,3.23%
20,O=C(/C=C/c1ccco1)Nc1cccc(-c2nc3ccccc3[nH]2)c1,86.8% (active)
21,O=C(Nc1cccnc1)c1ccc(Cl)cc1[N+](=O)[O-],22.6%
22,Cc1cccc(NC(=O)c2ccc3nsnc3c2)c1C,34.9%
23,O=C1NC(Cc2ccc(O)cc2)c2nc3ccc(Cl)cc3c(=O)n2-c2ccccc21 (centres undefined),6.78%
24,O=C(N/N=C/c1cc(Cl)cc([N+](=O)[O-])c1O)C(O)(c1ccccc1)c1ccccc1,54.6% (active)
25,CCCCN(C)CCNC(=O)C1CCCN(S(=O)(=O)c2cccc3nsnc23)C1 (centres undefined),26.9%
26,O=C(CN1C(=O)c2ccc([N+](=O)[O-])cc2C1=O)Nc1nnc(C2CC2)s1,21.3%
27,COC(=O)c1ccc(NC(=O)c2cc3c(CO)cnc(C)c3oc2=Nc2cccc(C(N)=O)c2)cc1,7.42%
